# Assay results reported in PubChem BioAssay (Tox21).
# Several values for one entry are separate records, joined by “and”; a condition that tells them apart may be missing. Equal entries are not always repeated. Results filed as inconclusive are left out. Activity calls are given as the source filed them. Calls come from the whole dose curve; as a rule, active = well fitted inhibition curve with a large enough effect in the repeat runs; inconclusive = weak or mixed curves, or effect the other way; inactive = no such curve, though single readings can be large or run the other way.
# Biological target: Nuclear receptor subfamily 1 group I member 3 (Homo sapiens) (UniProt Q14994)
# Test: qHTS assay to identify small molecule antagonists of the constitutive androstane receptor (CAR) signaling pathway (AID 1224838);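 note: HepG2 cells stably expressing hCAR with CYP2B6 luciferase reporter stimulated by CITCO; nearly all actives have a fitted effect of over 40% in size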
# Settings: HepG2-CYP2B6-hCAR luciferase, CITCO-stimulated, 24 h; series mostly up to 92.4 µM; activity, negative = inhibition: at the top concentration
# Text: U.S. Tox21 Program National Center for Advancing Translational Sciences [NCATS] NIH Chemical Genomics Center [NCGC] U.S. Environmental Protection Agency [EPA] National Institutes of Environmental Health Sciences [NIEHS] National Toxicology Program [NTP] U.S. Food and Drug Administration [FDA] Tox21 Assay Overview: The constitutive androstane receptor (CAR) is a nuclear receptor which regulates multiple drug metabolizing enzymes (DMEs) and transporters. Activating CAR will generally increase the transcription and subsequent translation of CYP2B6 and CYP3A4. These two DMEs represent about 50% of the drug metabolizing potential in the body. When CAR is deactivated, the metabolizing potential in the body will decrease, subsequently increasing the toxicity in the body or lowering the therapeutic potential of a pro-drug. Recently, there have also been studies performed indicating CARs role in energy metabolism and cancer therapy. Therefore, inhibiting CARs activity could have a potential effect on diabetes and cancer. Identifying environmental toxins and compounds which modulate CAR, through the use of the Tox21 10K compound collection, will be an important step in determining the toxicity and potential therapeutic effects these factors will have on the human body.
# Tox21 Assay Protocol Summary: A double-stable (hCAR and CYP2B6-2.2kb) transfected cell line, derived from human hepatoma (HepG2) cells, was utilized for the duration of the quantitative high-throughput screens. The HepG2-CYP2B6-hCAR cells suspended in DMEM culture medium supplemented with 10% FBS, 5 ug/mL blasticidin, 0.5 mg/mL geneticin, 100 U/mL penicillin and 100 ug/mL streptomycin were dispensed at 2500 cells/4 uL/well in 1536-well white solid bottom plates using a Multidrop Combi. After the assay plates were incubated at 37 C/5% CO2 for 4 hrs, 23 nL of compounds at 15 concentrations (from 5-48 columns) or positive control (from 1 to 4 columns) were transferred to the assay plates using a Pintool station. One uL of CITCO, was added using a Flying Reagent Dispenser to generate a final concentration of 50 nM CITCO inside each well. After a 24 hr incubation period at 37 C/5% CO2, four uL of ONE-Glo reagent was added into the assay plates using a Flying Reagent Dispenser. After a 30 min incubation period at room temperature, the luminescence intensity in the assay plates was measured using a ViewLux plate reader.
# % is set by controls: 0 for no effect and ±100 for the full control effect; potency is the fitted concentration of half-maximal effect.
# Nuclear receptor subfamily 1 group I member 3 (Homo sapiens), sequence (Q14994 whole entry, looked up): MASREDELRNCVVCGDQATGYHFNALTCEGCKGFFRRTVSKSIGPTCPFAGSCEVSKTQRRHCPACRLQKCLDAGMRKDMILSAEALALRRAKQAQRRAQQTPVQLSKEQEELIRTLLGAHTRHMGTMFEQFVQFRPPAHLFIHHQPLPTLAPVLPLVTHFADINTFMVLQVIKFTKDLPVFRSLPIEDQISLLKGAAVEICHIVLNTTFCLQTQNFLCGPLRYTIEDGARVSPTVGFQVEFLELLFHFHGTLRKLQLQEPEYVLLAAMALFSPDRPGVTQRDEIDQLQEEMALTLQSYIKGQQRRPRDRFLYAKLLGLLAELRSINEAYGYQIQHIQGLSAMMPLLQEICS
SMILES,Potency,"activity, negative = inhibition"
CNCCC(Oc1ccc(C(F)(F)F)cc1)c1ccccc1 (stereo not given),29.8 µM (active),
O=Nc1ccc(Nc2ccccc2)cc1,inactive,
O=C1CC2(CCCC2)CC(=O)N1CCCCN1CCN(c2ncccn2)CC1,,14.4% [at 42.5 µM] (inactive)
CN(C)c1ccc(C(=C2C=CC(=[N+](C)C)C=C2)c2ccccc2)cc1,4.73 µM (active) [middle of 4 runs],
CCCOC(=O)c1cc(O)c(O)c(O)c1,inactive,
BrC1CCC(Br)C(Br)CCC(Br)C(Br)CCC1Br (stereo not given),21.6 µM (active) and 25.9 µM (active),
OCCOCCN1CCN(C(c2ccccc2)c2ccc(Cl)cc2)CC1 (stereo not given),,17.8% [at 42.5 µM] (inactive)
CCCN[C@H]1CCc2nc(N)sc2C1,inactive,
CCN(CC)C(=O)Nc1ccc(OCC(O)CNC(C)(C)C)c(C(C)=O)c1 (stereo not given),,-16.5% [at 42.5 µM] (inactive)
Oc1c(Cl)cc(Cl)cc1Sc1cc(Cl)cc(Cl)c1O,17.3 µM (active) and 62.1 µM (active),
CCCCC(CC)COC(=O)CC(C(=O)OCC(CC)CCCC)S(=O)(=O)O (stereo not given),inactive,
CCC(CO)(CO)COCC(CC)(CO)CO,,0.652% (inactive)
C=CS(=O)(=O)O,,3.89% (inactive)
CCn1cc(C(=O)O)c(=O)c2cc(F)c(N3CCNC(C)C3)c(F)c21 (stereo not given),,-6.77% [at 42.5 µM] (inactive)
CC(C)(C)c1ccccc1,,-10.4% (inactive)
CCCCCCCCCCCCc1ccccc1O,30.6 µM (active),
CCCNC(C)C(=O)Nc1ccccc1C (stereo not given),,-5.27% [at 42.5 µM] (inactive)
CC(=O)O[C@]1(C(C)=O)CC[C@H]2[C@@H]3C[C@H](C)C4=CC(=O)CC[C@]4(C)[C@H]3CC[C@@]21C,inactive,
CNC1(C)C2CCC(C2)C1(C)C (stereo not given),,2.27% [at 42.5 µM] (inactive)
CC(C)CCCCCCc1ccc(O)cc1,1.11 µM (active),

SMILES,Potency,"activity, negative = inhibition"
NC(N)=NC(=O)Cc1c(Cl)cccc1Cl,,9.2% [at 42.5 µM] (inactive)
O=C(OCc1ccccc1)c1ccc(O)cc1,inactive,
CCC(C)(Oc1ccc(C2(c3ccc(OC(C)(CC)C(=O)O)cc3)CCCCC2)cc1)C(=O)O (stereo not given),,-7.55% [at 42.5 µM] (inactive)
CC(=O)CC(=O)Nc1ccc2[nH]c(=O)[nH]c2c1,,-4.21% (inactive)
CCCCCCC(O)CCCCCCCCCCC(=O)O (stereo not given),inactive,
Cc1occc(=O)c1OC(=O)C(C)C,,-5.84% (inactive)
c1ccc2cc3c(ccc4ccccc43)cc2c1,inactive,
CCCC(=O)c1ccccc1,,-13.8% (inactive)
O=C(O[C@@H]1Cc2c(O)cc(O)cc2O[C@@H]1c1cc(O)c(O)c(O)c1)c1cc(O)c(O)c(O)c1,,-23.2% (inactive)
CC(C)(C)NCC(O)COc1ccccc1OCC1CCCO1 (stereo not given),,-19.7% [at 42.5 µM] (inactive)
CCCCCCCCCCCCCC[P+](CCCC)(CCCC)CCCC,12.1 µM (active) and 15.4 µM (active),
CC1COC(=O)O1 (stereo not given),inactive,
CCc1ccc(C(c2ccc(CC)cc2)C(Cl)Cl)cc1,inactive,
Cc1cccc([N+](=O)[O-])c1C(=O)O,,-12.1% (inactive)
CC(C)(c1ccccc1)c1ccc(Nc2ccc(C(C)(C)c3ccccc3)cc2)cc1,inactive,
CC(=O)N[C@@H](CS)C(=O)O,inactive,
CCCCCCCCCCCCCCCCCl,,-1.8% [at 19 µM] (inactive)
O=C(O)c1cc(Cl)cc(Cl)c1,,-7.12% (inactive)
Nc1nc(=S)c2[nH]cnc2[nH]1,5.96 µM (active) and 1.93 µM (active) and 2.37 µM (active),
COc1cc(C(=S)N2CCOCC2)ccc1O,,-14.1% [at 42.5 µM] (inactive)
